Assay results from ChEMBL document CHEMBL1157539, “Thousands of chemical starting points for antimalarial lead identification” (Nature, 2010).

How the values were obtained:
Type in all cases: functional
[1] = system: Plasmodium falciparum; assay: GSK_TCMDC: Inhibition of Plasmodium falciparum 3D7 in whole red blood cells, using parasite LDH activity as an index of growth. Test compounds present at 2uM
[2] = system: Plasmodium falciparum; assay: GSK_TCMDC: Inhibition of Plasmodium falciparum Dd2 in whole red blood cells, using parasite LDH activity as an index of growth. Test compounds present at 2uM
[3] = system: HepG2; assay: GSK_TCMDC: Percent inhibition of human HepG2 cell line. Test compounds present at 10uM.

Row | Compound | Inhibition [1] [%] | Inhibition [2] [%] | Inhibition [3] [%]
1 | Cc1cccc2nc(-c3ccc(-c4cccc(CN5CCN(CCO)CC5)c4)cc3)[nH]c12.O=C(O)C(F)(F)F | 100 | 55 | 20
2 | COc1cccc(-c2cccc(NC(=O)C3CCN(Cc4ccc(O)cc4)CC3)c2)c1 | 97 | 97 | 9
3 | CCNc1cc(C(=O)N[C@@H](Cc2ccccc2)[C@H](O)CNC2CCCC2)cc(N2CCCC2=O)c1 | 98 | 98 | 8
4 | Cc1ccc(NC(=O)c2ccc(CN3CCCN(Cc4cccc(O)c4)CC3)cc2)cc1.O=C(O)C(F)(F)F | 90 | 31 | 39
5 | O=C(c1cc(C(=O)NC2CCCCC2)c(=O)n(C2CCCCC2)c1)c1cc(F)ccc1O | 99 | 98 | 22
6 | Cc1ccccc1N1CCN(c2ccc(C(=O)NC3CC3)cn2)CC1.O=C(O)C(F)(F)F | 96 | 96 | 14
7 | O=C(Nc1cc(C(F)(F)F)cc(C(F)(F)F)c1)c1cccc([N+](=O)[O-])c1 | 93 | 15 | 23
8 | O=C(O)C(F)(F)F.O=C1CCCN1CCCNCc1cccc(-c2cccc(-c3nc4cc(C(F)(F)F)ccc4[nH]3)c2)c1 | 100 | 90 | 28
9 | CCN(CC)CCNC(=O)c1ccc(NC(=O)c2oc3c(Cl)cccc3c2C)cc1 | 98 | 68 | 24
10 | CN(CCC1CCN(C(=O)/C=C/c2ccc(Cl)c(Cl)c2)CC1)C1CCC(c2c[nH]c3ccccc23)CC1 (configuration not stated) | 87 | 9 | 57
11 | Cc1cc(Cl)c(S(=O)(=O)N(C)c2ccccc2)cc1OCC(=O)NC1CCCCC1 | 99 | 94 | 3
12 | CCOc1ccc2c(=NN=Cc3cccc(F)c3)cc(C)[nH]c2c1 | 100 | 100 | 0
13 | O=C(Nc1cccc(CN2CCCN(Cc3ccc(O)cc3)CC2)c1)c1ccc(-c2ccccc2)cc1.O=C(O)C(F)(F)F | 100 | 93 | 33
14 | Br.Cc1cc(F)ccc1Nc1nc(N(C)c2ccccc2)c2cccc(O)c2n1 | 92 | 81 | 38
15 | O=c1ccc(-c2nc3cc(Cl)c(Cl)cc3n2Cc2ccc(Cl)cc2Cl)c[nH]1 | 88 | 67 | 0
16 | CCN(C)c1cc(C(=O)N[C@@H](Cc2ccccc2)[C@H](O)CNC(C)(C)c2cccc(OC)c2)cc(N2CCCC2=O)c1 | 100 | 81 | 0
17 | N=C(N)c1ccc(Oc2ccc(C(=N)N)cc2)cc1.O=S(=O)(O)CCO | 92 | 85 | 18
18 | O=C(Nc1cccc(-c2cccc(-c3nc4ccccc4[nH]3)c2)c1)Nc1ccc(F)c(F)c1F | 98 | 95 | 78
19 | c1csc(-c2nc(N3CCCC3)ncc2-c2ccsc2)n1 | 89 | 75 | 1
20 | CCCOc1cccc(C(=O)N[C@@H](Cc2ccccc2)[C@H](O)CNCc2ccccc2OC)c1 | 95 | 61 | 11
21 | CCC1(CC)C(=O)N=C(N2CCCCC2)N(C)C1=O | 89 | 66 | 0
22 | CC(=O)NCC(=O)NC1=NC(=N)N(OCc2ccc3ccccc3c2)C(C)(C)N1 | 95 | 97 | 66
23 | OCc1c(Cl)cc(Cl)cc1CNCCCNc1nc2ccccc2[nH]1 | 100 | 2 | 0
24 | COc1ccc2c(NN=Cc3cccc(C)n3)ccnc2c1 | 96 | 51 | 0
25 | CC(=O)N[C@@H]1c2cc(C(C)=O)ccc2OC(C)(C)[C@@H]1O | 97 | 3 | 15
26 | Cc1nc2nc(N)nc(N)c2c(C)c1Cc1cccs1.Cl | 95 | 2 | 66
27 | FC(F)(F)c1ccc(CSc2ccc3nnc(-c4ccccn4)n3n2)cc1 | 95 | 54 | 0
28 | NC(=O)C1CCN(Cc2ccc(-c3ccc(-c4nc5cc(C(F)(F)F)ccc5[nH]4)cc3)cc2)CC1.O=C(O)C(F)(F)F | 100 | 90 | 25
29 | O=C(Nc1ccc(-c2ccc(-c3nc4cc(C(F)(F)F)ccc4[nH]3)s2)cc1)c1ccoc1 | 94 | 54 | 9
